# Measurements taken from the supplement of paper PMC8728848.
# The sample as a whole holds a higher share of the strongest signals than the screen did.
# Assays:
# Assay in all cases: glycan array binding signal (z-score within array); higher = stronger binding
# Settings in all cases: glycan notation: IUPAC condensed, linker removed
# [1] = target: GlcA3S(b1-3)Gal(b1-4)GlcNAc(b1-3)Gal(b1-4)Glc
# Outline: (§1)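 Glycan array data came from 3228 arrays in the Consortium for Functional Glycomics database, and only arrays with an available protein sequence were kept. Glycan names were put into IUPAC-condensed notation, and columns mapping to the same glycan were averaged. The binding signal is a within-array Z-score, averaged across arrays of one protein sequence run at different concentrations or buffers and across linkers. A negative Z-score can be read as non-binding.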
# [2] = target: GlcNAc(b1-3)Gal(b1-4)GlcNAc
# Outline: as §1
# [3] = target: GlcNAc(b1-3)Gal(b1-4)GlcNAc(b1-3)Gal(b1-4)GlcNAc(b1-3)Gal(b1-4)GlcNAc(b1-2)Man(a1-3)[GlcNAc(b1-3)Gal(b1-4)GlcNAc(b1-3)Gal(b1-4)GlcNAc(b1-3)Gal(b1-4)GlcNAc(b1-2)Man(a1-6)]Man(b1-4)GlcNAc(b1-4)[Fuc(a1-6)]GlcNAc
# Outline: as §1
# GlcNAc(b1-3)Man = target: GlcNAc(b1-3)Man
# Outline: as §1
# [4] = target: GlcNAc(b1-4)Gal(b1-4)GlcNAc
# Outline: as §1
# [5] = target: GlcNAc(b1-4)GlcNAc(b1-4)GlcNAc(b1-4)GlcNAc(b1-4)GlcNAc(b1-4)GlcNAc
# Outline: as §1
# GlcNAc(b1-6)GalNAc = target: GlcNAc(b1-6)GalNAc
# Outline: as §1
# [6] = target: Man(a1-2)Man(a1-2)Man(a1-6)[Man(a1-3)]Man
# Outline: as §1
# [7] = target: Man(a1-3)[Man(a1-6)]Man(a1-6)[Man(a1-3)]Man
# Outline: as §1
# Man(a1-6)Man = target: Man(a1-6)Man
# Outline: as §1
# [8] = target: Neu5Ac(a2-3)Gal(b1-4)GlcNAc(b1-2)[Neu5Ac(a2-3)Gal(b1-4)GlcNAc(b1-6)]Man(a1-6)[Neu5Ac(a2-3)Gal(b1-4)GlcNAc(b1-2)Man(a1-3)][GlcNAc(b1-4)]Man(b1-4)GlcNAc(b1-4)GlcNAc
# Outline: as §1
# [9] = target: Neu5Ac(a2-6)Gal(b1-3)GlcNAc(b1-3)[Gal(b1-4)GlcNAc(b1-6)]Gal(b1-4)Glc
# Outline: as §1
# [10] = target: Neu5Ac(a2-6)Gal(b1-4)GlcNAc
# Outline: as §1
# [11] = target: Neu5Ac(a2-6)Gal(b1-4)GlcNAc(b1-2)Man(a1-6)[GlcNAc(b1-2)Man(a1-3)]Man(b1-4)GlcNAc(b1-4)GlcNAc
# Outline: as §1
# [12] = target: Neu5Ac(a2-6)Gal(b1-4)GlcNAc(b1-2)[Neu5Ac(a2-6)Gal(b1-4)GlcNAc(b1-4)]Man(a1-3)[GlcNAc(b1-4)][Neu5Ac(a2-6)Gal(b1-4)GlcNAc(b1-2)[Neu5Ac(a2-6)Gal(b1-4)GlcNAc(b1-6)]Man(a1-6)]Man(b1-4)GlcNAc(b1-4)GlcNAc
# Outline: as §1
# [13] = target: Neu5Ac(a2-6)Gal(b1-4)GlcNAc(b1-3)Gal(b1-4)GlcNAc(b1-3)GalNAc
# Outline: as §1
# [14] = target: Neu5Ac(a2-6)Gal(b1-4)GlcNAc(b1-3)GalNAc
# Outline: as §1
# Neu5Gc(a2-6)GalNAc = target: Neu5Gc(a2-6)GalNAc
# Outline: as §1
binder,measurement,setting,value
PX9961Q-bfa-504-27-504 (Bacteroides fragilis) (protein) NDWLDRKPADGIPSEDAITNYNDALTARTGMYDGIQGNSNATSYYGARMFYYGDVRADDMQARTQGMRSSSCYEMLYTVDDAPNMWNIPYNVIRRANRLIEAINEKKVTDATEAQIGKIYSEALVVRALVHFDLVRIYGMPYTADNGASLGVPVIVKPLERNDLPSRNTVAEVYTQVITDLTDAINSGYLAKDQTPGYINEWAAKALLTRVYLTKGDNENALKVAEDIITNSPYKLWTNEEYVNAWYKSNGAHTNEMIFEVVNASNDDWTDRNGIAYLLNENGYADAIVTKSFMNMLSQDPKDVRIGMVLPAQYDKDLQEEYGDAKIFINKFPADKDDVGEMRLNNLPLLRLSEVYLSAAEAAAKLGGHQDKAAKYLNEIVQRANPEAKAISEADATVERIILERRKEMIGEGQRYFDALRNNETIVRYKDEGDKGYHYSLIKESQSFDRTYFRAILPIPVDETNVNPNLRAQQNPGY,glycan array binding signal (z-score),[1],-1.22
same,glycan array binding signal (z-score),[2],-0.27
same,glycan array binding signal (z-score),[3],2.65
same,glycan array binding signal (z-score),GlcNAc(b1-3)Man,0.083
same,glycan array binding signal (z-score),[4],-0.752
same,glycan array binding signal (z-score),[5],-0.594
same,glycan array binding signal (z-score),GlcNAc(b1-6)GalNAc,0.361
same,glycan array binding signal (z-score),[6],0.712
same,glycan array binding signal (z-score),[7],0.661
same,glycan array binding signal (z-score),Man(a1-6)Man,-0.352
same,glycan array binding signal (z-score),[8],0.676
same,glycan array binding signal (z-score),[9],6.14
same,glycan array binding signal (z-score),[10],-0.355
same,glycan array binding signal (z-score),[11],-0.638
same,glycan array binding signal (z-score),[12],2.53
same,glycan array binding signal (z-score),[13],-0.164
same,glycan array binding signal (z-score),[14],-0.107
same,glycan array binding signal (z-score),Neu5Gc(a2-6)GalNAc,0.187
